# Data reported in PubChem BioAssay (EPA / NIEHS).
# Several values for one entry are separate records, joined by “and”; a condition that tells them apart may be missing. Equal entries are not always repeated. Results filed as inconclusive are left out. Activity calls are given as the source filed them. The calls were made as follows: active = hit-call score of the fitted dose curve at least 0.9, where 1 is the maximum; inconclusive = response in the unintended direction; inactive = score below 0.9.
# How the values were obtained:
# [1] = target: Muscarinic acetylcholine receptor M1 (Homo sapiens) (UniProt P11229); experiment: NVS_GPCR_hM1: NovaScreen (NVS) G Protein-Coupled Receptor Assay for human Muscarinic, M1 Receptor (AID 2283270)
# Method in brief: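 Actives from a duplicate 25 uM single-point screen were retested in concentration series. Binding measured as displacement of a radioligand from CHO-derived receptor preparation, 1 h incubation, filtration and scintillation counting, analysed as signal loss against DMSO.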
# [2] = target: human Histamine 1 Receptor (H1), HRH1 (gene 3269) (UniProt P35367); experiment: NVS_GPCR_hH1: NovaScreen (NVS) G Protein-Coupled Receptor Assay for human Histamine 1 Receptor (H1) (AID 2283268)
# Method in brief: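 Filter-based scintillation detection of radioligand binding to human H1, 1 h incubation; chemicals screened in duplicate at 25 uM, then concentration-response; signal loss relative to DMSO taken as activity.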
# [3] = target: Type-1 angiotensin II receptor (Homo sapiens) (UniProt P30556); experiment: NVS_GPCR_hAT1: NovaScreen (NVS) G Protein-Coupled Receptor Assay for human Angiotensin II receptor type 1 (AT1) (AID 2283263)
# Method in brief: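 Hits from a 25 uM duplicate screen (threshold e.g. 30% inhibition) were run in concentration-response with 50 uM top concentration. Displacement of specific radioligand from KAN-TS membrane preparations measured after 3 h by filter scintillation, DMSO as baseline.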
# [4] = target: Beta-2 adrenergic receptor (Homo sapiens) (UniProt P07550); experiment: NVS_GPCR_hAdrb2: NovaScreen (NVS) G Protein-Coupled Receptor Assay for human Adrenergic, Beta 2 Receptor (Adrb2) (AID 2283261)
# Protocol: NVS_GPCR_hAdrb2 is a biochemical, single-readout assay that uses extracted gene-proteins from CHO in a cell-free assay. Measurements were taken 1 hour after chemical dosing in a 96-well plate.NVS_GPCR_hAdrb2 is one of one assay component(s) measured or calculated from the NVS_GPCR_hAdrb2 assay. It is designed to make measurements of radioligand binding, a form of binding reporter, as detected with scintillation counting signals by Filter-based radiodetection technology.Data from the assay component NVS_GPCR_hAdrb2 was analyzed into 1 assay endpoint. This assay endpoint, NVS_GPCR_hAdrb2, was analyzed in the positive analysis fitting direction relative to DMSO as the negative control and baseline of activity. Using a type of binding reporter, loss-of-signal activity can be used to understand changes in the binding as they relate to the gene ADRB2. Furthermore, this assay endpoint can be referred to as a primary readout, because the performed assay has only produced 1 assay endpoint. To generalize the intended target to other relatable targets, this assay endpoint is annotated to the gpcr intended target family, where the subfamily is rhodopsin-like receptor.
# Binding assays used specific radioligands (tritiated, iodinated) with non-radioactive competitive displacement ligands in agonist or antagonist protocols (as indicated) and various reference compounds and inhibitors to titrate specific binding to receptors and transporters. Most enzyme assays (CYPs, kinases, phosphatases, proteases, HDACs) used recombinant protein and specific substrates (fluorescence mostly, some colorimetric and radioactive) and inhibitors, followed by a biochemical separation of substrate and product. All assays for the biochemical HTS were initially run in duplicate at a single concentration (10 uM for CYP450 assays and 25 uM for all others). […] Each assay was run with positive and negative controls, and concurrent controls on every plate. The follow-up (secondary) screen tested active chemical-pairs in concentration series, as well as a few additional assays not tested in the primary screen, some selected negative inactives, and several cases re-run in the concentration series for confirmatory purposes.
# [5] = target: human Dopamine Receptor D2 (DRD2), DRD2 (gene 1813) (UniProt P14416); experiment: NVS_GPCR_hDRD2s: NovaScreen (NVS) G Protein-Coupled Receptor Assay for human Dopamine Receptor D2 (DRD2) (AID 2283266)
# Method in brief: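 Test compound (25 uM, duplicate in the primary screen; concentration series at follow-up) competed with radioligand for human DRD2 in CHO-derived membrane protein. Filter-based scintillation counting was done 1.5 hours after dosing, with loss of signal analysed against DMSO.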
# [6] = target: D(1A) dopamine receptor (Homo sapiens) (UniProt P21728); experiment: NVS_GPCR_hDRD1: NovaScreen (NVS) G Protein-Coupled Receptor Assay for human Dopamine Receptor D1 (DRD1) (AID 2283269)
# Method in brief: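 Cell-free radioligand binding to human DRD1 from HEK293 membranes, read 1 h after dosing by filter-based scintillation counting. Loss of signal versus DMSO baseline marks displacement. Primary screen at 25 uM single concentration in duplicate; actives followed up in concentration series.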
# [7] = target: human Dopamine Receptor D4.4 (DRD4.4), DRD4 (gene 1815) (UniProt P21917); experiment: NVS_GPCR_hDRD4.4: NovaScreen (NVS) G Protein-Coupled Receptor Assay for human Dopamine Receptor D4.4 (DRD4.4) (AID 2283264)
# Method in brief: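 Filter-binding assay with a tritiated or iodinated ligand, cell-free receptor prepared from CHO, 1 hour. Loss of bound radioactivity versus DMSO; single 25 uM duplicate screen, then concentration-response for actives.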
# [8] = target: human Endothelin Receptor Type A (ETA), EDNRA (gene 1909) (UniProt P25101); experiment: NVS_GPCR_hETA: NovaScreen (NVS) G Protein-Coupled Receptor Assay for human Endothelin Receptor Type A (ETA) (AID 2283265)
# Method in brief: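 Binding of radioligand to membrane protein extracted from SH-SY5Y cells was read by filtration and scintillation after 3 h. Compounds were screened at 25 uM in duplicate, with hits followed up in singleton concentration series to 50 uM.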
# [9] = target: human Adrenergic, Beta 3 Receptor (Adrb3), ADRB3 (gene 155) (UniProt P13945); experiment: NVS_GPCR_hAdrb3: NovaScreen (NVS) G Protein-Coupled Receptor Assay for human Adrenergic, Beta 3 Receptor (Adrb3) (AID 2283262)
# Method in brief: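 A cell-free filter binding assay read by scintillation counting, with displacement of a specific radioligand measured after 1 hour. The receptor source was SK-N-MC extracts (cells pretreated with isoproterenol and 8-bromo-cAMP). Compounds were first tested at 25 uM in duplicate and then in concentration series.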
# [10] = target: human Endothelin Receptor Type B (ETB), EDNRB (gene 1910) (UniProt P24530); experiment: NVS_GPCR_hETB: NovaScreen (NVS) G Protein-Coupled Receptor Assay for human Endothelin Receptor Type B (ETB) (AID 2283267)
# Method in brief: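 Filter-based scintillation readout of radioligand displacement, 4 h, using membranes from human astrocytoma cells. Actives from a 25 uM duplicate screen were retested in concentration-response (top 50 uM) relative to DMSO baseline.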
# Sequence of human Dopamine Receptor D2 (DRD2), DRD2 (gene 1813) (P14416 whole entry, looked up): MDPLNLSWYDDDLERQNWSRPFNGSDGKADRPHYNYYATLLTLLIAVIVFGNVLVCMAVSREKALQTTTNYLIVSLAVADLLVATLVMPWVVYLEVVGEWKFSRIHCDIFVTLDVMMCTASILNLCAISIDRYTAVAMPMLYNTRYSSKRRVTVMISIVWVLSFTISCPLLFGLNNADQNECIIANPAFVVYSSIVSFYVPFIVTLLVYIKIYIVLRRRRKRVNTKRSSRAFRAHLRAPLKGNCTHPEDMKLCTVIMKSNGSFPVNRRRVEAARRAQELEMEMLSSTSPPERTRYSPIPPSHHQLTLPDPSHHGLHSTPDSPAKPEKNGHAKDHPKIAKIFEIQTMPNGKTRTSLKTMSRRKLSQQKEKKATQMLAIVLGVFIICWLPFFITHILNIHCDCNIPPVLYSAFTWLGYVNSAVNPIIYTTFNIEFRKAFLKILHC
# Sequence of human Histamine 1 Receptor (H1), HRH1 (gene 3269) (P35367 whole entry, looked up): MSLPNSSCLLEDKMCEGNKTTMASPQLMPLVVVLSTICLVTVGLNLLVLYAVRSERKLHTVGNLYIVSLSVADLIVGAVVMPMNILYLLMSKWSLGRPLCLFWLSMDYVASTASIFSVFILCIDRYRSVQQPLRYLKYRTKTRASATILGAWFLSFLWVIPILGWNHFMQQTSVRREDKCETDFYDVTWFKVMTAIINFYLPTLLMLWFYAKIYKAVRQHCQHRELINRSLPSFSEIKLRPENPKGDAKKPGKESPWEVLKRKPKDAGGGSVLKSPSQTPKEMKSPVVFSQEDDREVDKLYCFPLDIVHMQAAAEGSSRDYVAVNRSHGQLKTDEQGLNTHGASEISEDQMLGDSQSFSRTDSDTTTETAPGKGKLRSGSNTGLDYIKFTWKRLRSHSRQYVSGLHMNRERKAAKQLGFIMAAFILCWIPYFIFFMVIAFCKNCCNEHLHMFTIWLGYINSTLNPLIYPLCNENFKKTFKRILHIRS
# Sequence of Type-1 angiotensin II receptor (Homo sapiens) (P30556 whole entry, looked up): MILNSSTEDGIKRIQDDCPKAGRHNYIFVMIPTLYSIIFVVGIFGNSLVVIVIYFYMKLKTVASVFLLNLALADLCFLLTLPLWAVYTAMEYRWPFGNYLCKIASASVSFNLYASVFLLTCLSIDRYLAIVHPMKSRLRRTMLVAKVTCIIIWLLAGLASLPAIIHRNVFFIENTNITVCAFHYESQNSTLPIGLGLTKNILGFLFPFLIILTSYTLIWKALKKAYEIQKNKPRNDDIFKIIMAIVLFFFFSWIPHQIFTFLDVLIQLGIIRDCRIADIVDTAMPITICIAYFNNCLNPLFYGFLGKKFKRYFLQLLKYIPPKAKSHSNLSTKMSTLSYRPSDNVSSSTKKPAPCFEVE
# Sequence of Beta-2 adrenergic receptor (Homo sapiens) (P07550 whole entry, looked up): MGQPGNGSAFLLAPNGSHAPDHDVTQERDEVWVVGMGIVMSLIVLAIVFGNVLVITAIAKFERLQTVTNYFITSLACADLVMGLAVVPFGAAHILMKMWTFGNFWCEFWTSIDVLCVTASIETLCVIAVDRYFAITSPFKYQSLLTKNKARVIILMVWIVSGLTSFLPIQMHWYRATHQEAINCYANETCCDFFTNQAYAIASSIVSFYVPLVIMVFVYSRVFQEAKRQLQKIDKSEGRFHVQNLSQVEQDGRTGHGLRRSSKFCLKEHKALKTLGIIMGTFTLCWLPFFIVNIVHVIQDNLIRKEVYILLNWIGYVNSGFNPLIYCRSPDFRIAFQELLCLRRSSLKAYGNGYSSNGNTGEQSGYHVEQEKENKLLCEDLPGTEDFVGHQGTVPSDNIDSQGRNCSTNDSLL
# Sequence of Muscarinic acetylcholine receptor M1 (Homo sapiens) (P11229 whole entry, looked up): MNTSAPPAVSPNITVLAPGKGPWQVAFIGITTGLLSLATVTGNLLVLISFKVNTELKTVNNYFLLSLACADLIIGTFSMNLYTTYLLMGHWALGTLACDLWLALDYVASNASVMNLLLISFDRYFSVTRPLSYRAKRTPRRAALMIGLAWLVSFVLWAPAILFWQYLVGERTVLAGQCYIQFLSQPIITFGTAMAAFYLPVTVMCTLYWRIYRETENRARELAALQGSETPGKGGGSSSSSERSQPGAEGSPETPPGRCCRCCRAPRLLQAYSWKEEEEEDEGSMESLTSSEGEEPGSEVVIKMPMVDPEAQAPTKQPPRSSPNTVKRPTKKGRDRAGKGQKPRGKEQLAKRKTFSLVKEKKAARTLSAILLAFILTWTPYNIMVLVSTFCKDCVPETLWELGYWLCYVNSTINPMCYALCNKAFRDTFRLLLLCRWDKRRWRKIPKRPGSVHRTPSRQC
# Sequence of D(1A) dopamine receptor (Homo sapiens) (P21728 whole entry, looked up): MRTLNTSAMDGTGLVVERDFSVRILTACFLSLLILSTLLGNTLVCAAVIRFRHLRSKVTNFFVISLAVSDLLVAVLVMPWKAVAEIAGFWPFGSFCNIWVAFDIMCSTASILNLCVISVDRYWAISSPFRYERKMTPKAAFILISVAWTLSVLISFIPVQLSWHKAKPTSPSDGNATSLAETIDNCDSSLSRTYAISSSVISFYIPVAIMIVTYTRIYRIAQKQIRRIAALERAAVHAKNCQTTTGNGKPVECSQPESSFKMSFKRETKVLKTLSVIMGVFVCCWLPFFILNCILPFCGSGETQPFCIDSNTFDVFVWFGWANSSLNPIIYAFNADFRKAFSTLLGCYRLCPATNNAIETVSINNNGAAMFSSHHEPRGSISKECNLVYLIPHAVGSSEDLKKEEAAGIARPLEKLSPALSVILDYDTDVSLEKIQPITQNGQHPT
# Sequence of human Adrenergic, Beta 3 Receptor (Adrb3), ADRB3 (gene 155) (P13945 whole entry, looked up): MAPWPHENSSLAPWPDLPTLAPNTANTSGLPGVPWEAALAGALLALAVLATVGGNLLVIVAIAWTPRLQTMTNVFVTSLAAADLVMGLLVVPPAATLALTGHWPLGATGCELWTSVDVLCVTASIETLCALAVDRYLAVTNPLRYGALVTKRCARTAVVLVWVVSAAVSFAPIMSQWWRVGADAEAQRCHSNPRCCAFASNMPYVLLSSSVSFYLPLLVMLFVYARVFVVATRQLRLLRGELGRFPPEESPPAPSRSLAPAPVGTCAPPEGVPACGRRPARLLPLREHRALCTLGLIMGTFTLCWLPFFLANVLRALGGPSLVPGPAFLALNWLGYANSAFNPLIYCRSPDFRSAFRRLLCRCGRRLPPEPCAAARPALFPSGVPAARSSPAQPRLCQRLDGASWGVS
# Sequence of human Dopamine Receptor D4.4 (DRD4.4), DRD4 (gene 1815) (P21917 whole entry, looked up): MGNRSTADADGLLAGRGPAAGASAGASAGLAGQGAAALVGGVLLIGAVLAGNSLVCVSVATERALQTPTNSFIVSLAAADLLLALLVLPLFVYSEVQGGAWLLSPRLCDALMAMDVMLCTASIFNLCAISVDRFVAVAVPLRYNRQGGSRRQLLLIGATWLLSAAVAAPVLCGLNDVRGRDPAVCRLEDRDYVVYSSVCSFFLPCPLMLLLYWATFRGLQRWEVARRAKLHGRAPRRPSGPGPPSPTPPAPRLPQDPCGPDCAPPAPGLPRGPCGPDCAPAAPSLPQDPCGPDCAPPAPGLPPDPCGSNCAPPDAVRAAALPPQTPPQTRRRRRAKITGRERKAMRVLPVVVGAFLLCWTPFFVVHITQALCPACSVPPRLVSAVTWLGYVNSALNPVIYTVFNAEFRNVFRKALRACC
# Sequence of human Endothelin Receptor Type A (ETA), EDNRA (gene 1909) (P25101 whole entry, looked up): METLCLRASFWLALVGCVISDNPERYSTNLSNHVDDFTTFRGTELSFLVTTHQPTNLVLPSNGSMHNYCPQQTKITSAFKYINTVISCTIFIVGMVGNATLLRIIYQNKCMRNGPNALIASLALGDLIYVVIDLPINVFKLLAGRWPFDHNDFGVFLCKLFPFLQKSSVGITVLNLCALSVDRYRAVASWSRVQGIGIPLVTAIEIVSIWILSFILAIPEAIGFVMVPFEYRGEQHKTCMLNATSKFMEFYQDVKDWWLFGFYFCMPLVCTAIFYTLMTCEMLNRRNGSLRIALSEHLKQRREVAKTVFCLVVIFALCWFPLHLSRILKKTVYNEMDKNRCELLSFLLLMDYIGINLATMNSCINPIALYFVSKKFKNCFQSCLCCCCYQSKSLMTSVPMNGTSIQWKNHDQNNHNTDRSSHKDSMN
# Sequence of human Endothelin Receptor Type B (ETB), EDNRB (gene 1910) (P24530 whole entry, looked up): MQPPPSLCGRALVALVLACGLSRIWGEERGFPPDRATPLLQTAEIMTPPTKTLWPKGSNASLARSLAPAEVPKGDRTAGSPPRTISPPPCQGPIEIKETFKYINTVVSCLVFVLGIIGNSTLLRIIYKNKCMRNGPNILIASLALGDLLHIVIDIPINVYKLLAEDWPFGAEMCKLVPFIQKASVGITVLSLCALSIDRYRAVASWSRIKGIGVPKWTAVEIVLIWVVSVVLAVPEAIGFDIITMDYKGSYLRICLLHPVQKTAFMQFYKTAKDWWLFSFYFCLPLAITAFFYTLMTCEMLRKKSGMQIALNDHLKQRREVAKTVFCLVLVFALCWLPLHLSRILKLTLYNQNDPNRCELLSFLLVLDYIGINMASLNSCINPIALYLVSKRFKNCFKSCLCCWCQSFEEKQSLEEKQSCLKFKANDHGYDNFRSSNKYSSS
smiles,measurement,setting,value
CCOC(=O)C(C)Oc1ccc(Oc2nc3ccc(Cl)cc3o2)cc1 (configuration not stated),AC50,[1],17.2 µM (active)
CCOC(=O)COc1cc(-n2ncc(C(F)(F)F)c(C)c2=O)c(F)cc1Cl,outcome,[2],inactive
COCCO,outcome,[3],inactive
COC(=O)c1ccccc1S(=O)(=O)NC(=O)Nc1nc(OC(F)F)cc(OC(F)F)n1,outcome,[4],inactive
Oc1ccc(C(c2ccc(O)cc2)C(Cl)(Cl)Cl)cc1,outcome,[4],inactive
same,AC50,[5],25 µM (active)
same,AC50,[6],6.83 µM (active)
same,AC50,[1],6.79 µM (active)
CCOC(=O)NCCOc1ccc(Oc2ccccc2)cc1,outcome,[1],inactive
C=CCOC(Cn1ccnc1)c1ccc(Cl)cc1Cl (configuration not stated),outcome,[4],inactive
same,AC50,[1],5.47 µM (active)
O=C(c1ccc(O)cc1O)c1ccc(O)cc1O,outcome,[7],inactive
S=C([S-])NCCNC(=S)[S-].[Mn+2],outcome,[5],inactive
same,outcome,[2],inactive
CCCCC(CC)CN1C(=O)C2C3C=CC(C3)C2C1=O (configuration not stated),outcome,[4],inactive
N#CSCSc1nc2ccccc2s1,AC50,[3],9.3 µM (active)
same,AC50,[6],14.8 µM (active) and 16.7 µM (active)
S=C(S)NCCNC(=S)S.[Mn+2].[S-]C([S-])=NCCN=C([S-])[S-].[Zn+2],outcome,[3],inactive
same,outcome,[8],inactive
same,outcome,[5],inactive
same,outcome,[2],inactive
CCOC(=O)[C@H](C)Oc1ccc(Oc2nc3ccc(Cl)cc3o2)cc1,outcome,[1],inactive
CCNc1nc(N)nc(Cl)n1,outcome,[2],inactive
CCCCCCC(C)OC(=O)COc1nc(F)c(Cl)c(N)c1Cl (configuration not stated),outcome,[3],inactive
same,AC50,[6],25 µM (active)
CC(C)CCCCCCc1ccc(O)cc1,AC50,[6],25 µM (active)
CC(C)(c1ccc(O)cc1)c1ccc(O)cc1,outcome,[4],inactive
same,outcome,[9],inactive
same,outcome,[6],inactive
CCCCOC(=O)C(C)Oc1ccc(Oc2ccc(C(F)(F)F)cn2)cc1 (configuration not stated),AC50,[1],12.1 µM (active)
C#C[C@]1(O)CC[C@H]2[C@@H]3CCC4=CC(=O)CC[C@@H]4[C@H]3CC[C@@]21CC,outcome,[10],inactive
CC1(C)C(C=C(Cl)Cl)C1C(=O)OCc1cccc(Oc2ccccc2)c1 (configuration not stated),outcome,[6],inactive
